Results on 7 compounds are retold here after PubChem BioAssay (Tox21).

Several values for one entry are separate records, joined by “and”; a condition that tells them apart may be missing. Identical values can stand only once. Records with an inconclusive call do not appear. Some structures have more than one record in an assay (separate samples or runs), and their calls can disagree. Activity calls are given as the source filed them. Unless noted, calls come from the whole dose curve; as a rule, active = well fitted curve in the direction sought with a large enough effect in the repeat runs; inconclusive = weak or mixed curves; inactive = no such curve, though single readings can be large; an effect the other way counts as inactive or inconclusive.

The nature of assay [1]: qHTS assay to identify small molecule agonists of the sonic hedgehog signaling (Shh) pathway (AID 1259368; calls by dose curve;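 note: NIH/3T3-derived 3T3Gli1-Luc cells carrying a stable Gli1-driven firefly luciferase reporter; series mostly up to about 92 µM; nearly all actives have a fitted effect of over 15% in size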). An outline of the steps: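 3T3Gli1-Luc (NIH/3T3 clone, stable Gli1-Luc); 4 hr pre-incubation, then cpd in DMSO 24 hr, 37 C/5% CO2; luciferase reagent 30 min RT; luminescence.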
Assay [2] in a line: qHTS assay to identify small molecule agonists of the androgen receptor (AR) signaling pathway in the presence of an antagonist - cell viability counter screen (AID 1259379).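 Note: MDA-kb2 human breast cancer cells carrying an MMTV luciferase reporter; series mostly up to about 92 µM; nearly all actives have a fitted effect of over 25% in size.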 The method, boiled down: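 Cells: MDA-kb2 (MMTV-luc, AR and GR elements), 3,000/well, 5 hr settle. Added: nilutamide 3.0uM final, then compounds (15 conc.). Incubation: 16 hr, 37C, no CO2. Read-out: CellTiter-Fluor, 1 hr, fluorescence.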
In general terms: Quantitative high-throughput screening tests each substance at several concentrations.

Assay [3] can be described thus: qHTS assay to identify small molecule agonists of the estrogen receptor beta (ER-beta) signaling pathway - cell viability counter screen (AID 1259380). Note: nearly all actives have a fitted effect of over 30% in size. Note: potency is the fitted concentration of half-maximal effect. The method, boiled down:
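HEK293T ER-beta-UAS-bla; 2% CS-FBS; 6 hr pre-plate, 16 hr cpd at 37C/5% CO2; LiveBLAzer read first, then CellTiter-Glo 30 min RT, luminescence.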

Assay [4] is described as follows: qHTS assay to identify small molecule antagonists of the estrogen receptor beta (ER-beta) signaling pathway - cell viability counter screen (AID 1259382). Note: nearly all actives have a fitted effect of over 55% in size. Note: potency is the fitted concentration of half-maximal effect. An outline of the steps:
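Cells: ER-beta-UAS-bla HEK293T, 2,000/well, 2% CS-FBS, 6 hr settle. Cpd + E2 (1nM final), 16 hr, 37C/5% CO2. Bla FRET substrate 2 hr RT, then CellTiter-Glo 30 min RT, luminescence.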

A short description of assay [5]: qHTS assay to identify small molecule agonists or antagonists of the thyroid stimulating hormone receptor (TSHR) signaling pathway - wild type cell line counter screen (AID 1259384; calls by dose curve). An outline of the steps: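 Wild-type Hek293 cells, 800/well, 18 h at 37C, then compound with Ro20-1724 for 30 min RT. cAMP by HTRF (cAMP-d2/anti-cAMP cryptate), 1 h RT, fluorescence read. 15 concentrations, triplicates.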

Assay [6] deals with Thyrotropin receptor (Homo sapiens) (UniProt P16473). Nature of the assay: qHTS assay to identify small molecule antagonists of the thyroid stimulating hormone receptor (TSHR) signaling pathway (AID 1259385; calls by dose curve; note: nearly all actives have a fitted effect of over 20% in size). An outline of the steps: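 TSHR-HEK293 cells (800/well) plated 18 h, then compounds with Ro20-1724 and TSH at 1.5 ng/mL final, 30 min at room temperature. cAMP quantified by HTRF (cAMP-d2/anti-cAMP-cryptate, 1 h); 15 concentrations in triplicate.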

The nature of assay [7]: qHTS assay to identify small molecule agonists of the estrogen receptor alpha (ER-alpha) signaling pathway in the presence of an antagonist - cell viability counter screen (AID 1259386).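 Note: series mostly up to about 92 µM; cells exposed to compounds for 22 h at 37 °C before the viability read; nearly all actives have a fitted effect of over 30% in size.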 The method, boiled down: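 VM7Luc4E2, stripped-serum pre-culture 5 d; 24hr plating; +ICI-182,780 10.0nM final; cpds 15 conc, 22hr, 37C/5% CO2; CellTiter-Fluor added at 21hr, fluorescence 1hr later.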

Assay [8] addresses Progesterone receptor (Homo sapiens) (UniProt P06401). Nature of the assay: qHTS assay to identify small molecule agonists of the progesterone receptor (PR) signaling pathway (AID 1346784; calls by dose curve; note: nearly all actives have a fitted effect of over 30% in size). An outline of the steps:
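Reporter assay, GripTite PR-UAS-bla HEK 293T cells: 16 hr exposure to DMSO-dissolved compounds at 37C, 5% CO2, in steroid-depleted (2% charcoal-stripped FBS) medium; beta-lactamase measured by FRET fluorescence.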

Assay [9] has the same target. As to the kind of experiment: qHTS assay to identify small molecule antagonists of the progesterone receptor (PR) signaling pathway (AID 1346795; active = well fitted inhibition curve with a large enough effect in the signal ratio in the repeat runs, not every such curve was filed as active; the % refers to the signal ratio; note: potency is the fitted concentration of half-maximal effect). The method, boiled down: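 Stimulus R5020 at 1 nM final; cells HEK293T PR-UAS-bla; medium with 2% charcoal-stripped FBS; compound exposure 16 hr at 37C, 5% CO2; detection by FRET beta-lactamase substrate, 2 hr, room temperature.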

Assay [10] in a line: qHTS assay to identify small molecule antagonists of the progesterone receptor (PR) signaling pathway - cell viability counter screen (AID 1346798). Note: series mostly up to about 92 µM; nearly all actives have a fitted effect of over 50% in size. The method, boiled down:
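In the same plates used for the beta-lactamase readout, cell viability of compound- and R5020-treated PR-UAS-bla HEK293T cells (16 hr, 37C) was assessed by CellTiter-Glo luminescence.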

Assay [11] in a line: qHTS assay to identify small molecule agonists of the progesterone receptor (PR) signaling pathway - cell viability counter screen (AID 1346799; calls by dose curve; note: nearly all actives have a fitted effect of over 45% in size). An outline of the steps:
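Multiplexed viability read: CellTiter-Glo luminescence, 30 min RT, following LiveBLAzer FRET measurement on PR-UAS-bla HEK293T cells exposed to compounds 16 hr.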

The nature of assay [12]: qHTS assay to identify small molecule antagonists of the TGF-beta/Smad signaling pathway - cell viability counter screen (AID 1346824). Note: nearly all actives have a fitted effect of over 50% in size. An outline of the steps: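 SBE-bla HEK 293T cells, incubated overnight, then compound plus 0.25 ng/mL TGF-beta1 (stock added) for 5 hr at 37 C. Viability was read in the same wells by CellTiter-Glo luminescence after 30 min at room temperature.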

Assay [13] can be described thus: qHTS assay to identify small molecule agonists of the TGF-beta/Smad signaling pathway - cell viability counter screen (AID 1346829). Note: top concentration of the series differs between compounds; nearly all actives have a fitted effect of over 45% in size. An outline of the steps:
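HEK 293T SBE-bla line, 5 hr compound exposure at 37 C, multiplexed CellTiter-Glo viability read by luminescence.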

Assay [14] deals with Thyrotropin-releasing hormone receptor (Homo sapiens) (UniProt P34981). Nature of the assay: qHTS assay to identify small molecule antagonists of the thyrotropin-releasing hormone receptor (TRHR) signaling pathway (AID 1346877; active = well fitted inhibition curve with a large enough effect in the repeat runs, not every such curve was filed as active; note: series mostly up to about 51 µM). An outline of the steps:
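Intracellular calcium fluorescence, read kinetically every second over 3 min, reports TRH-evoked signalling in HEK293 cells carrying TRHR. Test compounds were added 5 min ahead of a 1 nM TRH challenge.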

The nature of assay [15]: qHTS assay to identify small molecule antagonists of the sonic hedgehog signaling (Shh) pathway (AID 1259369; calls by dose curve; note: nearly all actives have a fitted effect of over 45% in size; note: potency is the fitted concentration of half-maximal effect). The method, boiled down:
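3T3Gli1-Luc, conditioned-medium-stimulated, 24hr cpd, 37C/5% CO2; Gli1-driven firefly Luc luminescence after 30min RT with luciferase reagent. Cells plated 4hr before cpd.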

Assay [16] in a line: qHTS assay to identify small molecule agonists of the TGF-beta/Smad signaling pathway (AID 1346859; active = well fitted activation curve with a large enough effect in the signal ratio in the repeat runs, not every such curve was filed as active; the % refers to the signal ratio; note: series mostly up to about 77 µM). An outline of the steps:
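Screening used HEK 293T SBE-bla cells at 4,000/well. Test agents: 5 hr, 37 C. Detection: FRET substrate, 2 hr RT, then excitation 405 nm with emissions at 460 and 530 nm.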

In assay [17] the target is Estrogen receptor beta (Homo sapiens) (UniProt Q92731). As to the kind of experiment: qHTS assay to identify small molecule agonists of the estrogen receptor beta (ER-beta) signaling pathway (AID 1259377; active = well fitted activation curve with a large enough effect in the signal ratio in the repeat runs, not every such curve was filed as active; the % refers to the signal ratio). The method, boiled down:
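Reporter cells (HEK293T, ER-beta-UAS-bla) receive compounds or DMSO after a 6 hr pre-incubation. They then incubate 16 hr at 37C/5% CO2, and fluorescence from LiveBLAzer B/G substrate is measured after 2 hours at room temperature.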

Assay [18] addresses Androgen receptor (Homo sapiens) (UniProt P10275). Nature of the assay: qHTS assay to identify small molecule agonists of the androgen receptor (AR) signaling pathway in the presence of an antagonist (AID 1259381; calls by dose curve; note: nearly all actives have a fitted effect of over 15% in size). The method, boiled down:
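MDA-kb2 cells, 3,000/well, rested 5hr at 37C/0% CO2 → nilutamide 3.0uM final or buffer → compounds, 15 conc. → 16hr at 37C → ONE-Glo, 30min RT → luminescence.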

Thyrotropin-releasing hormone receptor (Homo sapiens), sequence (P34981 whole entry, looked up): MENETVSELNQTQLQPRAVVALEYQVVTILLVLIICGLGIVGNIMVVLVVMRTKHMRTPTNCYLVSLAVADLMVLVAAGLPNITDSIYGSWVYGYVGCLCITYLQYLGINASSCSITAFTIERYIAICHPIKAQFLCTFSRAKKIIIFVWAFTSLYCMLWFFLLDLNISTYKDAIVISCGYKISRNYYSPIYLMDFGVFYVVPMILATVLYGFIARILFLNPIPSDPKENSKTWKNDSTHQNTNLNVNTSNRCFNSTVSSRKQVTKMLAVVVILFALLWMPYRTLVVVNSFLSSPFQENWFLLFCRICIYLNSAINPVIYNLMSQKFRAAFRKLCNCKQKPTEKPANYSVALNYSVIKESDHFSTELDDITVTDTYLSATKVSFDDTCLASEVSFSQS
Progesterone receptor (Homo sapiens), sequence (P06401 whole entry, looked up): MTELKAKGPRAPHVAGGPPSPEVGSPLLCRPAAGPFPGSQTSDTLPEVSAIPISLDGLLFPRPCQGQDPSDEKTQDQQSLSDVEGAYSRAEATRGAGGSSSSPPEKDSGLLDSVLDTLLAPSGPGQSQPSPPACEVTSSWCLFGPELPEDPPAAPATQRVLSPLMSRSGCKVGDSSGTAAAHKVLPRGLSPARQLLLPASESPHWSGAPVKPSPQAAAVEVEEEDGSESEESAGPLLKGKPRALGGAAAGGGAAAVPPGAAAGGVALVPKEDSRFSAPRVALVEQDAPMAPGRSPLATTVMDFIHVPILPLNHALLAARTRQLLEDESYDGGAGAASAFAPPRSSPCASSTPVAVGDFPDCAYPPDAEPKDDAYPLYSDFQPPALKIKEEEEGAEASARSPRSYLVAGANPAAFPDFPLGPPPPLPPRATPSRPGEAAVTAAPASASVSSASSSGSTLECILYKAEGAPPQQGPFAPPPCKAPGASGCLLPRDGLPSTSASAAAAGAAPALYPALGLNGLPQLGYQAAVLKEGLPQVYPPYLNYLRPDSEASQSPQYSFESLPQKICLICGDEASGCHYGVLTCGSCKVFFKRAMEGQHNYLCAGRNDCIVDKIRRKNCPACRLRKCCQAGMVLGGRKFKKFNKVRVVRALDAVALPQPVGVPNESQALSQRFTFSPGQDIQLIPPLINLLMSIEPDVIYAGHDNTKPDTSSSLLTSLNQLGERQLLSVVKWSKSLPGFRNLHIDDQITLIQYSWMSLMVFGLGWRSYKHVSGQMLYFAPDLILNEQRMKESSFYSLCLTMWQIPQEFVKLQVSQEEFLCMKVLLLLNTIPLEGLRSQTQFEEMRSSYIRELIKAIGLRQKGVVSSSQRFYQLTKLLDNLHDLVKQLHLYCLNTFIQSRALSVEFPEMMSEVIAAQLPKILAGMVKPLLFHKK
Estrogen receptor beta (Homo sapiens), sequence (Q92731 whole entry, looked up): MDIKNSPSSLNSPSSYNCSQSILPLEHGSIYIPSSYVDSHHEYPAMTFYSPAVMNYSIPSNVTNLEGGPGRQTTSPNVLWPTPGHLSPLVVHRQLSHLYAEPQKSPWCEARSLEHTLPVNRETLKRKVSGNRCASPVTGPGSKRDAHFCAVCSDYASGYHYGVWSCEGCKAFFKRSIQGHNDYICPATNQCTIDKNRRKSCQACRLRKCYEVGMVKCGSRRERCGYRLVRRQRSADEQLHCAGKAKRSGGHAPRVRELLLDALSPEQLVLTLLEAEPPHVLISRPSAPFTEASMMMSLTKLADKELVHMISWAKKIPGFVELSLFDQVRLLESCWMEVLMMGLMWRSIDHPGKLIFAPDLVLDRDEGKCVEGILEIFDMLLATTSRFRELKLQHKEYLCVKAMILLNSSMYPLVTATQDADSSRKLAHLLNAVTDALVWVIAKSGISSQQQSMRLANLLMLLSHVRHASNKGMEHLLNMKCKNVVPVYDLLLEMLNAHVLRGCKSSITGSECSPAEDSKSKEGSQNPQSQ
Thyrotropin receptor (Homo sapiens), sequence (P16473 whole entry, looked up): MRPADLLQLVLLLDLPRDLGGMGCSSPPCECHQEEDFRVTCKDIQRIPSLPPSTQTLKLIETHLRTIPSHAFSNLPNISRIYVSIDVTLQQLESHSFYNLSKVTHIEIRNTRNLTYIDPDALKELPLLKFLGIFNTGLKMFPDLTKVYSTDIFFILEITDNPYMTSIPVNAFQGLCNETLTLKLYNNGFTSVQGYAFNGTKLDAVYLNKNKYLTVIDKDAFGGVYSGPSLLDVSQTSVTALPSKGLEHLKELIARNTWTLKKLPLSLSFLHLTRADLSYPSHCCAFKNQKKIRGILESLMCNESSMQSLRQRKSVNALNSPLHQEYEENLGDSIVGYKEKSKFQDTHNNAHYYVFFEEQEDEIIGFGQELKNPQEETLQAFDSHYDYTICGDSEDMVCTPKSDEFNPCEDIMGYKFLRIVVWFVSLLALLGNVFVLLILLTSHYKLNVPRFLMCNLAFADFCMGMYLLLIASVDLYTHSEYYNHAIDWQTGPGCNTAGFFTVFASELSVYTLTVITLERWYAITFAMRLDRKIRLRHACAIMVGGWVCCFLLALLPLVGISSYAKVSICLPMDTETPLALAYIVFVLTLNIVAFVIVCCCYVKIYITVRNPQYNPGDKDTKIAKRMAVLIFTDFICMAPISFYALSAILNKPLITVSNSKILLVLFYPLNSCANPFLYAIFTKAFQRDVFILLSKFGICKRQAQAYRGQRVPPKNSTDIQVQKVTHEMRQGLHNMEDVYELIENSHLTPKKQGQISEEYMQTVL
Androgen receptor (Homo sapiens), sequence (P10275 whole entry, looked up): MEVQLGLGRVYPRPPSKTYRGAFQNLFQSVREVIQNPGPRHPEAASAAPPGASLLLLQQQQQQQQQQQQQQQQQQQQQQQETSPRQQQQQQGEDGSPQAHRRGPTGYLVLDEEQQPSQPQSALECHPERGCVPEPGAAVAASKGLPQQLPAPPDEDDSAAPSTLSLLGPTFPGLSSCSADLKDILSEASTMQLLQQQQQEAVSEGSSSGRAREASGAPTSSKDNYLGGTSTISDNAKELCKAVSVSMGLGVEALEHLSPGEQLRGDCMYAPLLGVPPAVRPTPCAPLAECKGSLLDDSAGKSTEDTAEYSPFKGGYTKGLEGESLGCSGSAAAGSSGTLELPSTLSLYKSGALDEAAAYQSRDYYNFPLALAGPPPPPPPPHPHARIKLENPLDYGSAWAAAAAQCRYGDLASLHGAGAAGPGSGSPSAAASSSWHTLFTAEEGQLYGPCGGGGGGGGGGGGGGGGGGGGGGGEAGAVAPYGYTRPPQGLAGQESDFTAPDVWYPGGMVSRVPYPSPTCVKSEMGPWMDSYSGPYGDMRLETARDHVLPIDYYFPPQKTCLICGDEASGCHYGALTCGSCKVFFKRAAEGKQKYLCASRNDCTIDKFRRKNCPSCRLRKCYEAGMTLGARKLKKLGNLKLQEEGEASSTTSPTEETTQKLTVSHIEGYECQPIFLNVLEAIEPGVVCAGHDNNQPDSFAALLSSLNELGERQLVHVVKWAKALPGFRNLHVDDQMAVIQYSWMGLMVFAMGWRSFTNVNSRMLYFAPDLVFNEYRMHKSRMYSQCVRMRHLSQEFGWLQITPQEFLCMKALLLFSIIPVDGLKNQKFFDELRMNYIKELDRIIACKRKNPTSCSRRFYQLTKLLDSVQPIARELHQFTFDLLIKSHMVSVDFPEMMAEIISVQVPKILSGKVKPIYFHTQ

On to `C=C(C)C(=O)OCC(CC)(COC(=O)C(=C)C)COC(=O)C(=C)C`, for which the outcome in assay [1], in [5], in assay [6] and in [14] was inactive. For the same compound, the Potency result in assay [2], in [3], in [4], in assay [7], in assay [8] and in assay [9] was “inactive” in each case. Further, the Potency result in [10], in assay [11], in [12] and in [13] was “inactive” each time.

Regarding `C=C(C#N)C(=O)OCC`, the compound was called inactive in assay [1], in assay [5], in assay [6], in assay [16] and in assay [14]. Also, the Potency entry in [15] was “inactive and 15.4 µM (active)”. For the same compound, the Potency result in assay [2], in assay [3], in assay [4], in [7], in assay [8] and in assay [9] was “inactive” each time. For the same compound, the Potency result in assay [10], in assay [11], in assay [12] and in assay [13] was “inactive” throughout.

As for `COC(=O)Nc1nc2ccc(Sc3ccccc3)cc2[nH]1`, the outcome in [1], in [5], in assay [6], in assay [16] and in [14] was inactive. For the same compound, the Potency in assay [15] was 1.93 µM (active) and 2.66 µM (active). The Potency entry in assay [2], in assay [3], in [4], in assay [7], in assay [8] and in assay [10] was “inactive” throughout. Also, the Potency entry in [12] and in [13] was “inactive” throughout.

Take `Cc1ccc(N)c(S(=O)(=O)O)c1`: the outcome in assay [1], in assay [5], in [6], in [16] and in assay [14] was inactive. In addition, the Potency result in assay [15], in [17], in assay [3], in assay [4], in assay [7] and in assay [8] was “inactive” in each case. Besides, the Potency result in [9], in assay [10], in assay [11], in assay [12] and in assay [13] was “inactive” each time.

As to `Oc1ccc2ccccc2c1`, the compound was called inactive in assay [1], in assay [5], in assay [6] and in assay [16]. In addition, the Potency is 5.58 µM (active) and 9.69 µM (active) in assay [15]; 48.6 µM (active) in assay [9]. Also, the Potency result in assay [3], in [18], in assay [4], in assay [7], in [8] and in assay [10] was “inactive” each time. Also, the Potency result in assay [11], in assay [12] and in [13] was “inactive” each time.

Regarding `C=C1CC[C@H](O)CC1=C/C=C1\CCC[C@]2(C)[C@@H]([C@H](C)/C=C/[C@H](C)C(C)C)CC[C@@H]12`, the result in [1], in assay [5], in assay [6] and in assay [16] was inactive. Moreover, the Potency is 4.81 µM (active) and 17.2 µM (active) in assay [15]; 24.1 µM (active) and 30.6 µM (active) in [3]; 42.9 µM (active) in assay [4]. The Potency result in assay [17], in assay [8], in [10] and in assay [13] was “inactive” in each case.

Regarding `CC(C)n1c(/C=C/[C@@H](O)C[C@@H](O)CC(=O)O)c(-c2ccc(F)cc2)c2ccccc21`, the outcome in assay [1], in [16] and in [14] was inactive. For the same compound, the Potency entry in [2], in assay [7], in assay [8] and in assay [13] was “inactive” each time. Further, the Potency in assay [3] was 13.7 µM (active) and 4.73 µM (active); in [4] it was 15.4 µM (active).
